Bioassay records as filed in PubChem.
Compounds with a hit are over-represented: about 13% of the library has one in this group of screens.
Marburg entry inh: qHTS for inhibitors of binding or entry into cells for Marburg Virus. Marburg virus pseudotyped entry inhibition, cell reporter. Potency, µM (doses to about 37.8 µM), inactives show at the highest dose activity change, negative = inhibition, actives largely listed as inhibitors. 1.8% of 300,000 active; calls by dose curve; tested in HEK293 cells; also: potency is read from the fitted curve at half-maximal effect; % is scaled to controls: 0 for no effect and ±100 for the full control effect
FMDV antiviral: High Throughput Screening for Foot and Mouth Disease Virus Antivirals. Potency, µM (doses to about 57.9 µM), inactives show top-dose activity change, negative = inhibition, actives largely listed as inhibitors. 1.2% of 410,000 active. FMDV antiviral cell-based qHTS; calls by dose curve; tested in HEK293T cells; also: read-out not given here; potency is read from the fitted curve at half-maximal effect; % is scaled to controls: 0 for no effect and ±100 for the full control effect; nearly all actives have a fitted effect of over 45% in size
Shiga toxin inh: A qHTS for Small Molecule Inhibitors of Shiga Toxin. Vero cells, Shiga toxin protein synthesis inhibition reporter. inhibition, % at 38.7 µM. 9.2% of 290,000 active. AID 2315, 2010; in the data active = inhibition mostly above about 28%, no sharp cut-off; inactive = mostly below about 43%; also: 0% is about no effect
HCV inh: qHTS Assay for Inhibitors of Hepatitis C Virus (HCV) | Huh7.5.1 HCVcc-Cre infection, luciferase reporter, 44 h | Potency, µM (top dose mostly 41.8 µM), for the others: top-dose activity change, negative = inhibition, usual class: inhibitors | 3.4% of 340,000 active | AID 651820, 2012; active = well fitted inhibition curve with a large enough effect; inconclusive = small, poorly fitted or top-dose-only effect, or another doubt; inactive = no such curve, though single readings can be large or run the other way; also: potency is read from the fitted curve at half-maximal effect; % is scaled to controls: 0 for no effect and ±100 for the full control effect
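Compounds are dispensed onto cells plated 4 h earlier at 1,000 per well, with HCVcc-Cre virus (about 0.5 moi) added next. Following 44 h of culture, luminescent signal is measured for 15 sec after 15 min with substrate at room temperature.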
CHX counter: Cycloheximide Counterscreen for Small Molecule Inhibitors of Shiga Toxin; cell reporter, cycloheximide protein synthesis inhibition counterscreen; AID 2314, 2010; 12% of 300,000 active; max response, %; in the data active = max response mostly above about 13%, no sharp cut-off; inactive = mostly below about 14%; also: read at 38.3 µM for the half of the compounds with a filed dose; 0% is about no effect
Lassa entry inh: qHTS for Inhibitors of binding or entry into cells for Lassa Virus | Potency, µM (titrated, usually from 37.9 µM), without a hit: at the highest dose activity change, negative = inhibition, usual class: inhibitors | 1.2% of 300,000 active | Lassa virus pseudotype entry inhibition, cell reporter | AID 540256, 2011; calls by dose curve; tested in HEK293 cells; also: potency is read from the fitted curve at half-maximal effect; % is scaled to controls: 0 for no effect and ±100 for the full control effect; nearly all actives have a fitted effect of over 50% in size
* marks the source's active call; other numbers are inactive results; ? = inconclusive; . = no result given; + = active, no number; [ ] = dose if it differs, or a comment.

SMILES	Marburg entry inh	FMDV antiviral	Shiga toxin inh	HCV inh	CHX counter	Lassa entry inh
CCc1sc(NC(=O)C(C)C)nc1-c1ccccc1	2%[46.1 µM]	-14%	-7	-6%	2	?
CCOC(=O)CNC(=O)c1c(C)nn(-c2ccccc2)c1Cl	-26%	33%	18	-2%	6	?
Nc1cc(S(=O)(=O)c2ccc(N3CCCCC3)c(N)c2)ccc1N1CCCCC1	.	-21%	.	.	.	.
C/C(=N\O)C(C)(C)Nc1ccc(Cl)cc1	-4%[46.1 µM]	-11%	28	-2%	1	18%[46.1 µM]
CC(NC(=O)CN1CCOCC1)c1ccc(F)cc1 (stereo not given)	.	1%	-5	9%	-10	.
CCc1c(C)c2ccc(O)c(CN3CCCC3)c2oc1=O	11%[46.1 µM]	-3%	-6	-1%	4	?
COc1cc(-c2c(C#N)c(N)nc3c2c(C)nn3-c2ccc(C)c(C)c2)cc(OC)c1OC	21µM*	-13%	12	?	10	?
COc1ccccc1N1CCN(CCCCN2C(=O)CCC2=O)CC1	.	1%	.	.	.	.
O=C(NCc1ccccc1)C(=O)Nc1cccc(C(=O)O)c1	.	11µM*	158*	13%	61*	.
COc1ccc(-c2cnc3nc(/N=C/N(C)C)nn3c2/N=C/N(C)C)cc1	21%[46.1 µM]	-7%	17	9%	-1	0%
Cc1ccccc1OCCNC(=O)c1ccc2ccccc2n1	?	16%	93*	12%	71*	-28%
COc1cc(NC(=O)c2ccc([N+](=O)[O-])o2)ccc1NC(=O)c1ccco1	.	6%	23	-2%	24	.
CCOc1ccc(-c2csc(NNC3=NCCCCC3)n2)cc1	?	-26%	40	-25%	16*	26%
Nc1nc(=S)n(-c2ccccc2)[nH]1	1%[46.1 µM]	6%	10	10%	10	.
CC(=O)Nc1ccc(S(=O)(=O)N(C)c2ccc(OCC(=O)Nc3ccccc3C(C)=O)cc2)cc1	?	?	.	?	.	-22%
Cc1cc(C)n(-c2nc3ccccc3s2)n1	?	0%	109*	-4%	56*	16%
O=C(NCCCN1CCC(Cc2ccccc2)CC1)C1CC(=O)N(C2CCCCCC2)C1 (stereo not given)	14µM*	-13%	13	4µM*	5	-12%
CCCCn1nc(C(=O)Nc2c(C)n(C)n(-c3ccccc3)c2=O)c2ccccc2c1=O	.	-18%	.	5%	.	.
Cc1ccc(C(=O)CCC(=O)NC2=NCCS2)cc1	.	-9%	.	?	.	.
COc1ccc(C(=O)C[n+]2ccc(-c3nnc4n3CCC4)cc2)cc1	5%	-24%	-12	21%	-8	-1%
COC(=O)N1C(=O)[C@@](c2ccc(OC)cc2)(C(C)C)N1C(=O)OC	.	?	19*	27%	16*	.
CCOc1ccccc1Nc1ncnc2ccccc12	-10%	-32%	12	10µM*	-3	-8%
COc1ccc(NC(=O)c2cc(-c3ccccc3O)n[nH]2)cc1Cl	?	7%	51*	-25%	12	-2%[46.1 µM]
O=C(NC(Cc1ccccc1)C(=O)O)C1CCN(S(=O)(=O)c2cccc(C(F)(F)F)c2)CC1 (stereo not given)	0%	10%	5	27%	8	?
CC(C)CNC(=O)C(=O)Nc1cc2c3c(c1)CCC(=O)N3CCC2	.	-10%	-10	-4%	-9	.
SMILES	Marburg entry inh	FMDV antiviral	Shiga toxin inh	HCV inh	CHX counter	Lassa entry inh
O=C(/C=C/c1cccc(F)c1)Nc1ccc(S(=O)(=O)Nc2ncccn2)cc1	-2%[46.1 µM]	-1%	12	2%	-1	-25%
CC(C)C(NC(=O)Cc1ccccc1)C(=O)N1CCN(c2cccc(Cl)c2)CC1 (stereo not given)	.	?	.	11µM*	.	.
CC1CCC(NC(=O)CC(C)(C)Cc2nc3ccccc3c(=O)[nH]2)CC1 (stereo not given)	?	.	51	?	16*	-26%
Cc1ccc(S(=O)(=O)NCc2ccccc2)cc1C(=O)NC1CCC(C)CC1 (stereo not given)	.	27%	55*	-21%	12*	.
Cc1cc(C(=O)NC2CCCc3c2cnn3-c2ccc(C)c(C)c2)no1 (stereo not given)	.	?	19	?	15*	.
Cc1ccc(-n2cc(-c3ccccc3)[nH]c2=O)cc1F	53%	17%	115*	9%	46*	-9%
COc1ccc(-n2nc3c(N4CCC(C(=O)NCc5cccc(F)c5)CC4)nnc(C)c3c2C)cc1	.	-30%	.	.	.	-6%[46.1 µM]
O=C(CSc1ccc([N+](=O)[O-])cn1)Nc1ccc2c(c1)OCO2	0%[46.1 µM]	-5%	49	-23%	2	7%[46.1 µM]
O=C(c1cc2cc(Br)ccc2o1)N1CCN(c2ccccc2)CC1	22%	25%	78*	?	51*	13%
Cc1ccc(CN2CCN(CC(=O)N/N=C/c3ccccc3F)CC2)cc1	.	50%	118*	3%	37*	.
Clc1ccc(OCc2nc(-c3ccncc3)no2)c(Br)c1	?	3%	71*	?	40*	-17%
CCCCC(c1nnnn1CC1CCCO1)N1CCN(c2cc(Cl)ccc2C)CC1 (stereo not given)	?	-18%	-10	-24%	-1	?
O=C1C(=O)N(CCN2CCOCC2)[C@@H](c2ccccn2)/C1=C(\O)c1ccccc1	23%	.	.	.	.	.
Cc1ccc(C)c(OCC(O)CN2CCc3ccccc3C2)c1C (stereo not given)	.	0%	3	?	-6	.
Cn1c(SCC(=O)N2CCN(c3ccccc3)CC2)nnc1-c1c[nH]c2ccccc12	.	18µM*	-11	?	-5	.
NS(=O)(=O)c1cc(C(=O)OCC(=O)Nc2ccc(N3CCCCC3)cc2)ccc1Cl	.	12%	7	14%	13*	.
COc1cccc2sc(N3CCN(C(=O)c4ccc([N+](=O)[O-])o4)CC3)nc12	-29%	?	.	7.9µM*	.	?
C/C(=N\NC(=O)c1ccc(O)cc1)c1ccc2c(c1)OCCO2	.	32%	.	6%	.	.
COc1cccc(CNC(=O)c2ccc(Cl)c(S(=O)(=O)N3CCOCC3)c2)c1	.	-14%	.	?	.	.
CCCCn1nnnc1C(CCc1ccccc1)N1CCC(n2c(=O)[nH]c3ccccc32)CC1 (stereo not given)	.	20µM*	.	.	.	.
Cc1ccc(OCC(=O)N2CCOCC2)cc1C	?	0%	44*	6%	31*	?
O=CN1CCN(C(C(=O)NC2CCCC2)c2cc3c(cc2[N+](=O)[O-])OCO3)CC1 (stereo not given)	21%[46.1 µM]	19%	9	8%	10	.
Cc1ccc(S(=O)(=O)CC(=O)c2ccc([N+](=O)[O-])cc2)cc1	.	19%	-4	15%	5	.
O=C(c1cnccn1)N1CCC2(CC1)CCN(c1ccccn1)CC2	.	-14%	.	.	.	.
